Source: article PMC9911399, “Two distinct binding modes provide the RNA-binding protein RbFox with extraordinary sequence specificity”
Residue numbers refer to the chain shown, from its start. Whole data set: some 16,000 sequences, median “ka relative to ugcaugu” near 0.0091, cut for the highest 2% near 0.032. Many of the other results were omitted from the sample, so the highest values are more common in it than they were.

T1: RBFOX1 RRM (Homo sapiens, UniProt Q9NWB1 109-208)
T1 sequence: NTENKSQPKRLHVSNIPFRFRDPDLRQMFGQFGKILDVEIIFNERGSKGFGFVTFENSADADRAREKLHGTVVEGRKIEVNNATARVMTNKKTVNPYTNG

B1: UCGUGUC (DNA:RNA)
RNA: GGGAGACCGGAAUUCAGAUUGUCCUCGUGUCUUAAAUCCCGUCGUAGCCACCA
DNA 1: CAATCTGAATTCCGGTCTCCC
DNA 2: TGGTGGCTACGACGGGATT
B2: AGCGUAU (DNA:RNA)
RNA: GGGAGACCGGAAUUCAGAUUGUCCAGCGUAUUUAAAUCCCGUCGUAGCCACCA
DNA 1: CAATCTGAATTCCGGTCTCCC
DNA 2: TGGTGGCTACGACGGGATT
B3: CCUGAUG (DNA:RNA)
RNA: B1 RNA with U25C, G27U, U28G, G29A, C31G
DNA 1: CAATCTGAATTCCGGTCTCCC
DNA 2: TGGTGGCTACGACGGGATT
B4: GCGUCGC (DNA:RNA)
RNA: B1 RNA with U25G, G29C, U30G
DNA 1: CAATCTGAATTCCGGTCTCCC
DNA 2: TGGTGGCTACGACGGGATT
B5: GUGAUAC (DNA:RNA)
RNA: B2 RNA with A25G, G26U, C27G, G28A, U31C
DNA 1: CAATCTGAATTCCGGTCTCCC
DNA 2: TGGTGGCTACGACGGGATT
B6: CCGUGAG (DNA:RNA)
RNA: B1 RNA with U25C, U30A, C31G
DNA 1: CAATCTGAATTCCGGTCTCCC
DNA 2: TGGTGGCTACGACGGGATT
B7: GAACUGU (DNA:RNA)
RNA: B2 RNA with A25G, G26A, C27A, G28C, A30G
DNA 1: CAATCTGAATTCCGGTCTCCC
DNA 2: TGGTGGCTACGACGGGATT
B8: GUGGAUG (DNA:RNA)
RNA: B1 RNA with U25G, C26U, U28G, G29A, C31G
DNA 1: CAATCTGAATTCCGGTCTCCC
DNA 2: TGGTGGCTACGACGGGATT
B9: GGAUUGU (DNA:RNA)
RNA: B2 RNA with A25G, C27A, G28U, A30G
DNA 1: CAATCTGAATTCCGGTCTCCC
DNA 2: TGGTGGCTACGACGGGATT
B10: GGAUGUG (DNA:RNA)
RNA: B1 RNA with U25G, C26G, G27A, C31G
DNA 1: CAATCTGAATTCCGGTCTCCC
DNA 2: TGGTGGCTACGACGGGATT
B11: GGGAUGU (DNA:RNA)
RNA: B2 RNA with A25G, C27G, G28A, A30G
DNA 1: CAATCTGAATTCCGGTCTCCC
DNA 2: TGGTGGCTACGACGGGATT
B12: GGAUGUU (DNA:RNA)
RNA: B1 RNA with U25G, C26G, G27A, C31U
DNA 1: CAATCTGAATTCCGGTCTCCC
DNA 2: TGGTGGCTACGACGGGATT
B13: CCGGAUG (DNA:RNA)
RNA: B1 RNA with U25C, U28G, G29A, C31G
DNA 1: CAATCTGAATTCCGGTCTCCC
DNA 2: TGGTGGCTACGACGGGATT
B14: GGAGAUG (DNA:RNA)
RNA: B2 RNA with A25G, C27A, U29A, A30U, U31G
DNA 1: CAATCTGAATTCCGGTCTCCC
DNA 2: TGGTGGCTACGACGGGATT
B15: GUGGAGA (DNA:RNA)
RNA: B2 RNA with A25G, G26U, C27G, U29A, A30G, U31A
DNA 1: CAATCTGAATTCCGGTCTCCC
DNA 2: TGGTGGCTACGACGGGATT
B16: GGGGAUG (DNA:RNA)
RNA: B2 RNA with A25G, C27G, U29A, A30U, U31G
DNA 1: CAATCTGAATTCCGGTCTCCC
DNA 2: TGGTGGCTACGACGGGATT
B17: GGAUGUC (DNA:RNA)
RNA: B1 RNA with U25G, C26G, G27A
DNA 1: CAATCTGAATTCCGGTCTCCC
DNA 2: TGGTGGCTACGACGGGATT
B18: CGGGAUG (DNA:RNA)
RNA: B2 RNA with A25C, C27G, U29A, A30U, U31G
DNA 1: CAATCTGAATTCCGGTCTCCC
DNA 2: TGGTGGCTACGACGGGATT
B19: UUGGAUG (DNA:RNA)
RNA: B1 RNA with C26U, U28G, G29A, C31G
DNA 1: CAATCTGAATTCCGGTCTCCC
DNA 2: TGGTGGCTACGACGGGATT
B20: AACCAGU (DNA:RNA)
RNA: B2 RNA with G26A, G28C, U29A, A30G
DNA 1: CAATCTGAATTCCGGTCTCCC
DNA 2: TGGTGGCTACGACGGGATT

Each binder was assayed against T1, RBFOX1 RRM (assay: EMSA; HiTS-Eq, 1 nM pool, 10 min; buffer printed only for the single-RNA assays: 10 mM Tris pH 7.5, 150 mM NaCl, 3.4 mM EDTA, 0.001% NP-40, 30 C). Details: tags: His6 N-terminal (pET28a); label: 5' 32P.
Summary of the method: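 Relative association constants, normalised to the cognate motif, were derived by comparing read counts of each RNA species with those of the control reaction. The RNA sequenced was the free fraction, separated by 8% native PAGE after a 10 min equilibration in 50 µL of 1 nM 5′-radiolabelled RNA (7 randomized nucleotides) with increasing concentrations of purified wild-type or mutant RbFox RRM.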
For B1, the binding signal was 0.0187 KA relative to UGCAUGU.
With B2 the binding signal was 0.00639 KA relative to UGCAUGU.
B3 was tested, and the binding signal was 0.0205 KA relative to UGCAUGU.
With B4 the binding signal was 0.0157 KA relative to UGCAUGU.
With B5 the binding signal was 0.00876 KA relative to UGCAUGU.
B6 was tested, and the binding signal was 0.0105 KA relative to UGCAUGU.
B7 was tested, and the binding signal was 0.0163 KA relative to UGCAUGU.
With B8 the binding signal was 0.0371 KA relative to UGCAUGU.
In the case of B9, the binding signal is reported as 0.0266 KA relative to UGCAUGU.
In the case of B10, the binding signal is reported as 0.0207 KA relative to UGCAUGU.
With B11 the binding signal was 0.048 KA relative to UGCAUGU.
For B12, the binding signal was 0.0216 KA relative to UGCAUGU.
B13 was tested, and the binding signal was 0.00955 KA relative to UGCAUGU.
B14 was tested, and the binding signal was 0.0269 KA relative to UGCAUGU.
In the case of B15, the binding signal is reported as 0.0173 KA relative to UGCAUGU.
For B16, the binding signal was 0.0389 KA relative to UGCAUGU.
With B17 the binding signal was 0.027 KA relative to UGCAUGU.
In the case of B18, the binding signal is reported as 0.0412 KA relative to UGCAUGU.
With B19 the binding signal was 0.0302 KA relative to UGCAUGU.
For B20, the binding signal was 0.000945 KA relative to UGCAUGU.
